TRHR ag: agonists of human TRH receptor; P34981; TRHR cells, calcium flux fluo-8, FDSS agonist mode; activation, % at 2 µM; 0.18% of 360,000 active; AID 493084; note: 0% is about no effect
Target sequence (P34981 whole entry, looked up): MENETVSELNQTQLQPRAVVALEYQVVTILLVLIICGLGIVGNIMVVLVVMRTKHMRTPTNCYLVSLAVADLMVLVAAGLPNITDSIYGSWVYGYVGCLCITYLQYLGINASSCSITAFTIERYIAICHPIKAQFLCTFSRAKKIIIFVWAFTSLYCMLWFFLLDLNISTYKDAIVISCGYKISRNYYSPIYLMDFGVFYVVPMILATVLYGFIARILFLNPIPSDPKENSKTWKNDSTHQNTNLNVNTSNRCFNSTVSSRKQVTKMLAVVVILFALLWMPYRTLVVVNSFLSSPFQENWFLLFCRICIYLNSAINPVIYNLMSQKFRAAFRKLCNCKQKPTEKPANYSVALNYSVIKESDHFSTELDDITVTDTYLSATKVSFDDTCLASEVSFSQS
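TRHR-expressing cells loaded with fluo-8 calcium dye; 23 nL library compound pin-transferred, kinetic FDSS fluorescence (Ex 480/Em 530) recorded about 180 s for agonist-induced calcium release, before a 10 nM TRH EC20 addition for potentiator mode.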
D1 potentiator: human D1 dopamine receptor positive modulation. potentiation, % at 10 µM. AID 504651. P21728. HEK293 TREx D1 cells, calcium flux, dopamine EC20 potentiation. 0.036% of 360,000 active; in the data active = potentiation above about 30%; note: 0% is about no effect
TRHR enhancer: allosteric enhancers of human TRH receptor | P34981 | enhancement, % at 2 µM | 0.66% of 360,000 active | TRHR cells, fluo-8 calcium fluorescence, EC20 TRH enhancement | AID 493056; in the data active = enhancement above about 30%; note: 0% is about no effect
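Enhancer read-out: after compound pinning and an initial kinetic agonist-mode read, an EC20 of TRH (10 nM final) was injected and fluo-8 calcium signal (Ex 480/Em 530) followed at 1 s/cycle for 100 cycles in TRHR-expressing cells.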
D1 antagonist: antagonists of human D1 dopamine receptor. 3.2% of 360,000 active. P21728. activity change, negative = inhibition, % at 10 µM. HEK293 TREx D1 cells, calcium flux, dopamine EC80; stronger effect = lower value; in the data active = activity change below about -30%; note: % is set by controls: 0 for no effect and ±100 for the full control effect
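Tetracycline-induced HEK293 Trex D1 cells, force-coupled to calcium, dye-loaded; compounds added and read 180 s, then EC80 dopamine added and calcium flux tracked kinetically another 180 s.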
D1 ag: activates the human D1 dopamine receptor; 1% of 360,000 active; AID 504660; P21728; activation, % at 2 µM; HEK293 T-REx D1 cells, calcium flux, agonist mode; note: 0% is about no effect
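Tetracycline-induced HEK293 TREx D1 cells, force-coupled to calcium signalling, were dye-loaded with a no-wash calcium kit. Compound was pin-added after a 10 s baseline. Fluorescence was read kinetically at 1 cycle/s for 180 s, with calcium rises flagged as agonism.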
* hit, by the source's call; nt = not tested or not shown. Shown are actives, neighbours in structure and some others; about 4.7% of the full set was active somewhere. Cut-off read from the data, not from the text of the source, unless noted: active = activation above about 30%; inactive = the rest.

SMILES | TRHR ag | D1 potentiator | TRHR enhancer | D1 antagonist | D1 ag
Cc1nc2[nH]c(=O)c3c(n2n1)NC1=C(C(=O)CC(C)(C)C1)C3c1ccccc1 (configuration not stated) | 0.1 | -2.7 | 0.1 | -51.3* | 4.8
CCCOc1ccc(N2C(=O)CC(N3CCN(c4nc5ccccc5s4)CC3)C2=O)cc1 (configuration not stated) | -1.4 | 2.7 | 3.2 | -30.8* | 3.0
CCOC(=O)C1CCN(c2nc3ccccc3nc2C(C#N)C(=O)NCCc2ccccc2)CC1 (configuration not stated) | 3.4 | -1.4 | -9.2 | -30.5* | 0.4
COc1ccc(CCNC(=O)C23CN(Cc4ccccc4)CC2C(c2cccc([N+](=O)[O-])c2)=NO3)cc1 (configuration not stated) | 0.2 | 0.3 | -0.3 | 21.3 | 3.2
N#Cc1c(N)n(-c2cccc(Cl)c2)c2nc3ccccc3nc12 | -0.1 | -2.4 | 0.3 | 16.8 | 1.2
O=C(NCC1CCCO1)c1ccc(N2CCCCC2)c([N+](=O)[O-])c1 (configuration not stated) | -0.1 | -8.4 | 20.3 | -7.6 | 0.6
CCN(CC)S(=O)(=O)c1ccc(NC(=O)COC(=O)CNS(=O)(=O)/C=C/c2ccccc2)cc1 | -1.0 | -5.7 | 7.4 | -30.9* | 6.3
Cc1ccc(CCN2C(=O)c3ccc(C(=O)O)cc3C2=O)cc1 | 0.6 | -3.8 | 4.9 | 3.4 | 2.9
O=C(CNC(=O)c1ccccc1)NCC(=O)OCC(=O)c1ccc(F)cc1 | 0.2 | 6.2 | 5.5 | 2.6 | 1.8
CCc1c(C)sc2c1CCN(Cc1ccccc1F)C2c1ccccc1 (configuration not stated) | 0.3 | 0.1 | 5.2 | -3.6 | 3.8
CC(=O)c1ccc(OCC(O)CN(C)Cc2cccs2)cc1 (configuration not stated) | -0.6 | 0.9 | 3.4 | -43.4* | 37.1*
CCCCCOc1ccccc1Cn1c(=O)oc2ccc(C)cc21 | 1.3 | -1.1 | -4.9 | -47.9* | 10.4
COc1cccc(CNC(=O)CN2C(=O)CCSc3ccc(S(=O)(=O)N4CCCC4)cc32)c1 | 0.1 | -6.3 | -2.3 | -17.3 | 2.6
COc1ccccc1N(CC(=O)NCc1ccco1)S(=O)(=O)c1ccc(C)cc1 | -0.3 | 0.2 | 0.5 | 4.2 | 0.5
Cc1ccc(NC(=S)N2CCC(N(C)CC3CCCO3)CC2)cc1C (configuration not stated) | -0.2 | -8.4 | 31.1* | -17.7 | -3.3
COc1ccc(-n2c(Cc3cccn3C)nnc2SCC(=O)Nc2cccc(OC)c2)cc1 | -0.1 | 3.1 | -0.4 | 7.1 | 0.3
CCCN(CC(=O)Nc1ccccc1OC)C(=O)c1ccncc1 | 0.7 | nt | -0.8 | 5.5 | 3.6
Cc1cc2oc(C(=O)Nc3ccc(S(N)(=O)=O)cc3)cc(=O)c2cc1C | 0.2 | -1.9 | 19.9 | -58.1* | 0.5
Cn1nc(C(=O)NCc2ccccc2)c2c1-c1ccccc1SC2 | 0.6 | 0.1 | 7.3 | -9.0 | 3.8
Cc1ccc(NC(=O)C(NC2CCCc3ccccc32)c2ccccc2)cc1Cl (configuration not stated) | -0.4 | 6.8 | 32.4* | -22.7 | 8.9
CC(C)Oc1ccc(C(CCN)C2CCCCC2)cc1 (configuration not stated) | 18.2 | 12.0 | 1.9 | 39.7 | 102.3*
COc1cccc(N2CCN(C(=O)c3cnc4c(-c5ccccc5)c(C)nn4c3C)CC2)c1 | 0.0 | -5.0 | 0.6 | -19.5 | 0.3
CCOc1ccc(NC(=O)CSc2oc(-c3ccc(C)cc3)nc2S(=O)(=O)c2ccc(C)cc2)cc1 | -0.2 | -0.2 | 8.1 | 15.1 | 43.8*
O=[N+]([O-])c1ccc(S(=O)(=O)c2ccccc2)nc1 | -0.6 | -13.6 | -7.0 | -40.1* | 0.0
Cc1ccc(NC(=O)c2ccccc2NS(=O)(=O)c2ccc(Cl)s2)cc1S(=O)(=O)N1CCOCC1 | -1.0 | -6.1 | -22.7 | -50.5* | 34.4*
SMILES | TRHR ag | D1 potentiator | TRHR enhancer | D1 antagonist | D1 ag
O=C(COC(=O)CSc1ccc([N+](=O)[O-])cc1)NCc1ccco1 | 0.0 | -5.3 | 1.8 | -5.8 | 5.9
CC(=O)N1CCCc2cc(S(=O)(=O)NCc3ccc(N(C)C)cc3)ccc21 | 0.4 | -5.9 | 0.4 | 1.1 | 6.5
O=C(N/N=C/c1cccc(F)c1)c1c(O)c2c([nH]c1=O)CCCC2 | 0.6 | -4.8 | 2.1 | -50.4* | 1.5
O=C(c1ccco1)N1CCN(C(c2cccs2)c2sc3ncnn3c2O)CC1 (configuration not stated) | 0.4 | -2.7 | 0.8 | 7.9 | 2.0
CN(C)c1ccc(/C=C/C(=O)c2ccc3c(c2)OCO3)cc1 | 121.4* | -0.9 | 23.5 | 4.5 | 455.1*
CN(c1ccc(C(=O)Nc2ccc(CC#N)cc2)cc1)S(C)(=O)=O | 0.6 | -3.2 | 3.0 | -34.3* | 3.2
O=C(Nc1noc2ccccc12)c1ccc(F)cc1 | 0.5 | -0.1 | 46.0* | 3.6 | 3.3
CC1=CC(C)(C)N(C(=O)c2ccc(F)cc2)c2cc3c(cc21)OCO3 | -1.3 | 0.1 | 4.5 | 15.9 | 71.8*
Cc1ccc(NC(=O)c2cc(S(=O)(=O)N3CCCc4ccccc43)ccc2F)cc1F | 3.5 | -2.7 | -9.3 | -30.7* | 6.0
O=C1CC(N2CCN(c3ccc(O)cc3)CC2)C(=O)N1Cc1cccs1 (configuration not stated) | 0.2 | 3.8 | 4.2 | 4.4 | -0.4
Cc1ccccc1CN(C)C(=O)COC(=O)CSc1ccc([N+](=O)[O-])cc1 | -0.1 | -5.3 | 1.3 | -32.8* | 14.4
Cc1nc2scc(C)n2c(=O)c1S(=O)(=O)Nc1cccc(O)c1 | 0.1 | -5.5 | -2.4 | -47.7* | 4.4
COc1ccc(C(=O)/C=C/c2ccc(N(C)C)cc2)c(OC)c1 | 127.0* | -4.5 | 8.3 | 4.0 | 295.2*
CCOc1ccc(C(=O)Nc2cc(-c3cn4cccnc4n3)ccc2C)cc1OCC | -0.6 | -0.1 | 3.0 | -10.0 | -0.3
Cc1ccccc1NC(=O)Cc1nc(COC(=O)c2ccc(S(C)(=O)=O)c([N+](=O)[O-])c2)cs1 | -0.7 | -8.4 | -4.3 | -35.5* | 4.8
C/C(O)=c1/cnc2nc3ccccc3n2c1=O | 0.1 | -7.8 | -7.0 | -43.5* | 3.5
CCN(CC)c1ccc2cc(-c3nc(-c4cccs4)no3)c(=O)oc2c1 | 124.2* | -4.4 | 13.1 | -27.8 | 277.9*
COc1ccc(NC(=O)CCS(=O)(=O)c2cc3c4c(c2)CCN4C(=O)CC3)c(OC)c1 | 0.1 | -3.6 | -1.1 | -4.0 | 1.6
CC1CCCCN1C(=O)COC(=O)c1ccc(=O)n(Cc2ccccc2)n1 (configuration not stated) | 0.3 | 1.7 | 4.4 | 12.7 | 1.5
O=c1oc2ccccc2cc1-c1cn2cc(Cc3ccc(Br)cc3)sc2n1 | 0.9 | 1.9 | -7.7 | 22.4 | 45.3*
COc1cc(CSc2nnnn2-c2ccc(C)cc2)cc(OC)c1OC | -0.1 | -0.3 | -2.7 | -7.0 | 38.8*
CCOc1ccc(CCNC(=O)CCc2cn(Cc3ccc(C)cc3)c3ccccc23)cc1 | 0.6 | -6.7 | -2.2 | 1.4 | 11.8
CCN(CC)CCCNC(=O)CN1N=C(c2ccccc2)CCC1=O | -0.1 | -1.4 | -0.5 | -13.0 | -3.4
Oc1c(C=Nc2ccccc2)sc2ccccc12 | -0.3 | -0.3 | 3.2 | 0.5 | 1.1

From PubChem
